# Data reported in PubChem BioAssay (Tox21).
# Unmarked numbers belong to inactive results. Records with an inconclusive call do not appear. A call without a number means that no potency is given here. Calls of active or inactive are those of the source. Unless noted, calls follow the shape of the dose curve; as a rule, active = well fitted curve in the direction sought with a large enough effect in the repeat runs; inconclusive = weak or mixed curves; inactive = no such curve, though single readings can be large; an effect the other way counts as inactive or inconclusive.
# Assays:
# [1] = qHTS assay for small molecule agonists of the p53 signaling pathway (AID 651631; calls by dose curve; also: nearly all actives have a fitted effect of over 15% in size; also: potency is read from the fitted curve at half-maximal effect)
# How it was run: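 Agonist mode screen using a stably integrated beta-lactamase gene under p53 response elements in HCT-116 cells. Compound exposure lasts 16 h at 37 °C; fluorescence intensity is measured following 2 h FRET substrate loading.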
# [2] = qHTS assay for small molecule agonists of the p53 signaling pathway - cell viability (AID 651633; calls by dose curve; also: nearly all actives have a fitted effect of over 30% in size; also: potency is read from the fitted curve at half-maximal effect)
# How it was run: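 p53RE-bla cells were treated with compound for 16 hours at 37 C. Cytotoxicity was then measured as CellTiter-Glo luminescence after 30 min at room temperature.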
# [3] = qHTS assay for small molecule disruptors of the mitochondrial membrane potential - cell viability (AID 720634; calls by dose curve; also: nearly all actives have a fitted effect of over 20% in size; also: potency is read from the fitted curve at half-maximal effect)
# How it was run: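 Luminescence from CellTiter-Glo (ATP content) gave viability in HepG2 cells, read in the same wells as the MMP dye assay after 1 hr compound exposure at 37 C.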
# [4] = qHTS assay to test for compound auto fluorescence at 590 nm (red) in HepG2 cells (AID 720674)
# How it was run: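 Fluorescence at 590 nm emission following 540 nm excitation was recorded from HepG2 wells one hour after compound transfer, with DMSO-only wells as vehicle and Rose Bengal sodium equivalency as the scale.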
# [5] = qHTS assay to test for compound auto fluorescence at 535 nm (green) in HepG2 cells (AID 720675)
# [6] = qHTS assay to test for compound auto fluorescence at 460 nm (blue) in HEK293 cells (AID 720678)
# How it was run: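 Triamterene serves as the blue fluorophore standard. Compound signal at 405/460 nm is read in HEK293 wells (2,000 cells, 10% dialyzed FBS) after overnight treatment at 37C.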
# [7] = qHTS assay to test for compound auto fluorescence at 590 nm (red) in HEK293 cells (AID 720679)
# How it was run: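 We plated HEK293 cells in 10% dialyzed FBS medium, let them adhere for 4-5 hr, then added 23 nL compound. Overnight at 37C and 5% CO2 preceded fluorescence measurement at 540/590nm.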
# [8] = qHTS assay to test for compound auto fluorescence at 535 nm (green) in HEK293 cells (AID 720680)
# [9] = qHTS assay to test for compound auto fluorescence at 460 nm (blue) in HEK293 cell free culture (AID 720681)
# How it was run: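 Compounds were added to cell-free DMEM with 10% FBS and fluorescence read directly. The blue channel used 405 nm excitation and 460 nm emission, with triamterene as the reference fluorophore.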
# [10] = qHTS assay to test for compound auto fluorescence at 535 nm (green) in HEK293 cell free culture (AID 720682)
# How it was run: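 No cells present: wells hold DMEM supplemented with 10% FBS, into which compound or vehicle is pinned. Green emission is then recorded (485 nm excitation, 535 nm emission) and scaled to fluorescein.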
# [11] = qHTS assay to test for compound auto fluorescence at 590 nm (red) in HepG2 cell free culture (AID 720684)
# How it was run: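 Rose Bengal sodium served as the reference for red signal. Test compounds were dispensed into serum-containing MEM (10% FBS) without cells, and plates were read at 540/590 nm.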
# [12] = qHTS assay to test for compound auto fluorescence at 460 nm (blue) in HepG2 cells (AID 720687)
# How it was run: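 HepG2 cells in MEM with 10% FBS, attached overnight at 37 C, were exposed to compound or DMSO for 1 hr at 37 C, 5% CO2. Blue fluorescence was read at 405/460 nm, with triamterene as reference fluorophore.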
# [13] = qHTS assay for small molecules that induce genotoxicity in human embryonic kidney cells expressing luciferase-tagged ATAD5 (AID 651632); also: nearly all actives have a fitted effect of over 15% in size
# How it was run: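 Luminescence read-out: after 16 hr compound exposure at 37C, ATAD5-luciferase HEK293T cells received Amplite, 30 min RT, then CCD imaging. A rise in signal marks genotoxic stress.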
# [14] = qHTS assay for small molecules that induce genotoxicity in human embryonic kidney cells expressing luciferase-tagged ATAD5 - cell viability (AID 651634; calls by dose curve; also: nearly all actives have a fitted effect of over 25% in size; also: potency is read from the fitted curve at half-maximal effect)
# How it was run: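 HEK293T ATAD5-luc cells, 2,000/well; compound 15.5 hr, 37C/5% CO2; CellTiter-Fluor 30 min, 37C; fluorescence read.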
# [15] = qHTS assay for small molecule disruptors of the mitochondrial membrane potential (AID 720635); also: potency is read from the fitted curve at half-maximal effect
# How it was run: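 HepG2 cells exposed to compound 1 hr at 37C, then Mito-MPS dye 30 min. Ratio read of aggregate (540/590 nm) versus monomer (490/535 nm) fluorescence.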
# [16] = qHTS assay to test for compound auto fluorescence at 590 nm (red) in HEK293 cell free culture (AID 720683)
# How it was run: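 Cell-free wells of DMEM with 10% FBS received compound, and intrinsic fluorescence was read at excitation/emission 540/590 nm. Values expressed as equivalence to Rose Bengal sodium.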
# [17] = qHTS assay to test for compound auto fluorescence at 460 nm (blue) in HepG2 cell free culture (AID 720685)
# How it was run: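 Cell-free plates of MEM plus 10% FBS received 23 nL compound or DMSO vehicle; blue-channel (405/460 nm) intensity scored against triamterene as reference fluorophore.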
# [18] = qHTS assay to test for compound auto fluorescence at 535 nm (green) in HepG2 cell free culture (AID 720686)
# [19] = target: Glucocorticoid receptor (Homo sapiens) (UniProt P04150); test: qHTS assay to identify small molecule antagonists of the glucocorticoid receptor (GR) signaling pathway (AID 720692; active = well fitted inhibition curve with a large enough effect in the signal ratio in the repeat runs, not every such curve was filed as active; the % refers to the signal ratio)
# How it was run: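 Read-out: beta-lactamase FRET substrate fluorescence, 2 h at room temperature, in HeLa cells stably carrying a GRE-driven bla reporter. Compounds were co-incubated with 5 nM dexamethasone agonist (final) for 18 h at 37 C.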
# [20] = target: Glucocorticoid receptor (Homo sapiens) (UniProt P04150); test: qHTS assay to identify small molecule agonists of the glucocorticoid receptor (GR) signaling pathway (AID 720691; active = well fitted activation curve with a large enough effect in the signal ratio in the repeat runs, not every such curve was filed as active; the % refers to the signal ratio); conditions: GR-bla HeLa, beta-lactamase reporter ratio, 18 h; activation: at 62.4 µM (top of the series) unless noted
# How it was run: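 HeLa GR-bla reporter line; cells pre-incubated 4 h, compound in DMSO 18 h at 37 C; LiveBLAzer B/G FRET substrate 2 h RT; fluorescence intensity read-out.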
# Sequence of Glucocorticoid receptor (Homo sapiens) (P04150 whole entry, looked up): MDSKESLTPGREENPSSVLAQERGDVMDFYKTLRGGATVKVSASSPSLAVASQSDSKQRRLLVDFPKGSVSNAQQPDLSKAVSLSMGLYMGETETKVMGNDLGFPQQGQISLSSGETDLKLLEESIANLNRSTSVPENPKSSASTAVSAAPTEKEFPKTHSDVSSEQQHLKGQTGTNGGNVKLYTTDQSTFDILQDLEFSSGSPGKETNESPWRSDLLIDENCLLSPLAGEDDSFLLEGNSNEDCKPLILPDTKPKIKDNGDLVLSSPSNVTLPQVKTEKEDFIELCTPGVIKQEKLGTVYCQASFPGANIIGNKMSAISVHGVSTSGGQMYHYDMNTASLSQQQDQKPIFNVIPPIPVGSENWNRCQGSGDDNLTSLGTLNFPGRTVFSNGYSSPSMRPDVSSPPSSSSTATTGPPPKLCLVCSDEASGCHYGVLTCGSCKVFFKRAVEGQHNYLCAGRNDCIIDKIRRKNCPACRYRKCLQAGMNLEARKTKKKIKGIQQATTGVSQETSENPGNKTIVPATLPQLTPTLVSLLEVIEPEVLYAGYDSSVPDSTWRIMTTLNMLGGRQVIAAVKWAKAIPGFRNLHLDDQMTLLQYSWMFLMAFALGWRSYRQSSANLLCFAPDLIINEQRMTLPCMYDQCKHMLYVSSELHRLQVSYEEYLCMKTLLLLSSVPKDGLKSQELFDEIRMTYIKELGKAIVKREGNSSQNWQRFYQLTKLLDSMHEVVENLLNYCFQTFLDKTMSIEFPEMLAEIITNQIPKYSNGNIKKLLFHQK
structure (smiles),measurement,setting,value
COc1ccc(-c2nc3ccc(C4=NNC(=O)CC4C)cc3[nH]2)cc1 (configuration not stated),Potency,[1],11.9 µM (active)
same,Potency,[2],inactive
same,Potency,[3],inactive
same,Potency,[4],inactive
same,Potency,[5],inactive
same,outcome,[6],inactive
same,Potency,[7],inactive
same,outcome,[8],inactive
same,outcome,[9],inactive
same,outcome,[10],inactive
same,Potency,[11],inactive
same,outcome,[12],inactive
CC(C)(C)Cl,Potency,[13],inactive
same,Potency,[2],inactive
same,Potency,[14],inactive
same,Potency,[3],inactive
same,Potency,[15],inactive
same,outcome,[6],inactive
same,Potency,[7],inactive
same,outcome,[8],inactive
same,outcome,[9],inactive
same,outcome,[10],inactive
same,Potency,[16],inactive
same,Potency,[11],inactive
same,outcome,[17],inactive
same,Potency,[18],inactive
same,outcome,[12],inactive
C[C@@H](c1ncncc1F)C(O)(Cn1cncn1)c1ccc(F)cc1F (some centres not stated),Potency,[1],inactive
same,Potency,[2],inactive
same,Potency,[14],inactive
same,Potency,[3],inactive
same,Potency,[5],inactive
same,outcome,[6],inactive
same,Potency,[7],inactive
same,outcome,[8],inactive
same,outcome,[9],inactive
same,outcome,[10],inactive
same,Potency,[11],inactive
same,outcome,[17],inactive
same,outcome,[12],inactive
same,Potency,[19],inactive
CN(C)CCCN1c2ccccc2Sc2ccccc21,Potency,[13],inactive
same,Potency,[2],inactive
same,Potency,[14],inactive
same,Potency,[3],inactive
same,"fluorescence, relative to Rose Bengal",[4],0.23% [at 18.6 µM]
same,"fluorescence, % of fluorescein control",[5],-0.18% [at 18.6 µM]
same,"fluorescence, % of triamterene",[6],0.0346% [at 18.6 µM]
same,"fluorescence, % of fluorescent control",[7],-0.0069% [at 18.6 µM]
same,"fluorescence, % of fluorescein",[8],-0.0365% [at 18.6 µM]
same,"fluorescence, % of fluorescent control",[9],-0.0313% [at 18.6 µM]
same,activity change,[10],-0.0157% [at 18.6 µM]
same,"fluorescence, % of fluorescent control",[16],0.0444% [at 18.6 µM]
same,"fluorescence, % of Rose Bengal",[11],-0.194% [at 18.6 µM]
same,"fluorescence, % of fluorescent control",[17],0.0019% [at 18.6 µM]
same,"fluorescence, % of fluorescein control",[18],0.134% [at 18.6 µM]
C=C(C)C(=O)OCC,Potency,[13],inactive
same,Potency,[2],inactive
same,Potency,[14],inactive
same,Potency,[3],inactive
same,Potency,[15],inactive
same,Potency,[4],inactive
same,Potency,[5],inactive
same,outcome,[6],inactive
same,Potency,[7],inactive
same,outcome,[8],inactive
same,outcome,[9],inactive
same,outcome,[10],inactive
same,Potency,[16],inactive
same,Potency,[11],inactive
same,Potency,[18],inactive
same,Potency,[20],inactive
same,Potency,[19],inactive
CC1=CC[C@H](C(C)C)C=C1,Potency,[1],inactive
same,Potency,[2],inactive
same,Potency,[14],inactive
same,Potency,[4],inactive
same,Potency,[5],inactive
same,outcome,[6],inactive
same,Potency,[7],inactive
same,outcome,[8],inactive
same,outcome,[9],inactive
same,outcome,[10],inactive
same,Potency,[11],inactive
same,outcome,[17],inactive
Nc1cccc([N+](=O)[O-])c1,Potency,[1],inactive
same,Potency,[2],inactive
same,Potency,[14],inactive
same,Potency,[3],inactive
same,Potency,[4],inactive
same,Potency,[7],inactive
same,outcome,[8],inactive
same,outcome,[9],inactive
same,outcome,[10],inactive
same,Potency,[16],inactive
same,Potency,[11],inactive
same,outcome,[17],inactive
same,Potency,[18],inactive
same,outcome,[12],inactive
CC(=O)c1ccc2c(c1)N(CCCN(C)C)c1ccccc1S2,Potency,[1],inactive
same,Potency,[2],inactive
same,Potency,[3],inactive
same,"fluorescence, relative to Rose Bengal",[4],-0.407% [at 18.6 µM]
same,"fluorescence, % of fluorescein control",[5],0.0535% [at 18.6 µM]
same,"fluorescence, % of triamterene",[6],-0.118% [at 18.6 µM]
same,"fluorescence, % of fluorescent control",[7],0.0215% [at 18.6 µM]
same,"fluorescence, % of fluorescein",[8],-0.246% [at 18.6 µM]
same,"fluorescence, % of fluorescent control",[9],-0.103% [at 18.6 µM]
same,"fluorescence, % of fluorescent control",[16],-0.0325% [at 18.6 µM]
same,"fluorescence, % of Rose Bengal",[11],0.233% [at 18.6 µM]
same,"fluorescence, % of fluorescent control",[17],0.0422% [at 18.6 µM]
same,"fluorescence, % of fluorescein control",[18],-0.0543% [at 18.6 µM]
same,"fluorescence, % of fluorescent control",[12],-0.0528% [at 18.6 µM]
same,Potency,[20],inactive
same,Potency,[19],inactive
CCCCCCCCCCCCN1CCCCCC1=O,Potency,[13],inactive
same,Potency,[2],15.4 µM (active)
same,Potency,[14],61.1 µM (active)
same,Potency,[3],27.3 µM (active)
same,Potency,[15],27.3 µM (active)
same,Potency,[4],inactive
same,Potency,[5],inactive
same,outcome,[6],inactive
same,Potency,[7],inactive
same,outcome,[8],inactive
same,outcome,[9],inactive
same,outcome,[10],inactive
same,Potency,[11],inactive
same,outcome,[17],inactive
same,Potency,[18],inactive
same,outcome,[12],inactive
CCCCCCCC#N,Potency,[13],inactive
same,Potency,[2],inactive
same,Potency,[14],inactive
same,Potency,[3],inactive
same,Potency,[15],inactive
same,Potency,[4],inactive
same,Potency,[5],inactive
same,outcome,[6],inactive
same,Potency,[7],inactive
same,outcome,[8],inactive
same,outcome,[9],inactive
same,outcome,[10],inactive
same,Potency,[16],inactive
same,Potency,[11],inactive
same,outcome,[17],inactive
same,Potency,[18],inactive
same,outcome,[12],inactive
same,Potency,[20],inactive
same,Potency,[19],inactive
CC(C)(C)OCC1CO1 (configuration not stated),Potency,[13],inactive
same,Potency,[2],inactive
same,Potency,[14],inactive
same,Potency,[3],inactive
same,Potency,[15],inactive
same,Potency,[4],inactive
same,Potency,[5],inactive
same,outcome,[6],inactive
same,Potency,[7],inactive
same,outcome,[8],inactive
same,outcome,[9],inactive
same,outcome,[10],inactive
same,Potency,[16],inactive
same,Potency,[11],inactive
same,outcome,[17],inactive
same,Potency,[18],inactive
same,outcome,[12],inactive
COc1ccc(C(=O)c2ccc(OC)cc2O)c(O)c1,Potency,[1],19.5 µM (active)
same,Potency,[2],inactive
same,Potency,[14],inactive
same,Potency,[15],6.16 µM (active)
same,Potency,[4],inactive
same,outcome,[6],inactive
same,Potency,[7],inactive
same,outcome,[8],inactive
same,outcome,[9],inactive
same,outcome,[10],inactive
same,outcome,[17],inactive
same,Potency,[20],inactive
COCC(C)OC(C)=O (configuration not stated),Potency,[13],inactive
same,Potency,[2],inactive
same,Potency,[14],inactive
same,Potency,[3],inactive
same,Potency,[15],inactive
same,Potency,[4],inactive
same,Potency,[5],inactive
same,outcome,[6],inactive
same,Potency,[7],inactive
same,outcome,[8],inactive
same,outcome,[9],inactive
same,outcome,[10],inactive
same,Potency,[16],inactive
same,Potency,[11],inactive
same,outcome,[17],inactive
same,outcome,[12],inactive
same,Potency,[20],inactive
same,Potency,[19],inactive
